This is an account of results in PubChem BioAssay (NCATS).

Unmarked numbers belong to inactive results. Records with an inconclusive call do not appear. Calls of active or inactive are those of the source. Calls follow the shape of the dose curve; as a rule, active = well fitted curve in the direction sought with a large enough effect; inconclusive = small, poorly fitted or top-dose-only effect, or another doubt; inactive = no such curve, though single readings can be large; an effect the other way counts as inactive or inconclusive.

Assay [1] has as its target Cytochrome P450 2D6 (Homo sapiens) (UniProt P10635). The assay is described as follows: qHTS for inhibitors of CYP2D6 against the NCATS DSHEA and TCM libraries (AID 1919972). Also: % is scaled to controls: 0 for no effect and ±100 for the full control effect. An outline of the steps: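 Steps: enzyme plus luciferin substrate dispensed; test substances pinned; 15 min RT; 1x NADPH regenerating solution added, 30–45 min RT protected from light; detection reagent, 30 min RT; luminescence measured. Minus-enzyme wells as background.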

In assay [2] the target is Cytochrome P450 2C9 (Homo sapiens) (UniProt P11712). The assay is described as follows: qHTS for inhibitors of CYP2C9 against the NCATS DSHEA and TCM libraries (AID 1919973).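 Also: luminogenic pro-luciferin CYP2C9 substrate turned into luciferin with NADPH regeneration; series mostly up to about 34 µM; % is scaled to controls: 0 for no effect and ±100 for the full control effect.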 Summed up: (§1)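 Luminescent P450-Glo readout. Enzyme plus pro-luciferin substrate in manufacturer buffer (typically 100 mM KPO4); 15 min RT preincubation; 1x NADPH regenerating system, 30-45 min RT in the dark; detection reagent 30 min.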
Sequence of Cytochrome P450 2C9 (Homo sapiens) (P11712 whole entry, looked up): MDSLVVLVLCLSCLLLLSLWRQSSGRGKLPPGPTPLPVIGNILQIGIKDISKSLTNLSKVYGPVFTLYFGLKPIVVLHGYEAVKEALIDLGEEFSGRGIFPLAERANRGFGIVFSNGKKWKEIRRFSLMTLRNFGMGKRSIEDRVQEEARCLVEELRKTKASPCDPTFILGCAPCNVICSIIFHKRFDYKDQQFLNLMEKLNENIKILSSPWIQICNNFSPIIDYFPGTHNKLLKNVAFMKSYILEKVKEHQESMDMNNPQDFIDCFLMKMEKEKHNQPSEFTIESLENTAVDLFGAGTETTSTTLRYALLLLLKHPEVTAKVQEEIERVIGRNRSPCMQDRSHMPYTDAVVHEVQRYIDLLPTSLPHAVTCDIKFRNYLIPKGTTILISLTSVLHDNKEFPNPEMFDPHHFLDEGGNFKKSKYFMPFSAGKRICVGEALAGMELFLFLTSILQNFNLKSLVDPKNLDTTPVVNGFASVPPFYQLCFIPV
On the technique in general: qHTS replaces the single test concentration by a dilution series.

Assay [3] has as its target Cytochrome P450 2C19 (Homo sapiens) (UniProt P33261). The assay is described as follows: qHTS for inhibitors of CYP2C19 against the NCATS DSHEA and TCM libraries (AID 1919974).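 Also: luminescence from luciferin released by CYP2C19 oxidation of a pro-luciferin substrate.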 Also: potency is read from the fitted curve at half-maximal effect. An outline of the steps: as §1
A short description of assay [4]: KB-3-1 P-gp reporter qHTS against the NCATS DSHEA and TCM libraries (AID 1919975). Also: 0% is about no effect. An outline of the steps:
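Parental KB-3-1 human cervical adenocarcinoma cells (500 cells/well, DMEM + 10% FBS) were treated with substances for ~72 h at 37C; viability was read by CellTiter-Glo luminescence.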

The target of assay [5] is Cytochrome P450 1A2 (Homo sapiens) (UniProt P05177). Kind of assay: qHTS for inhibitors of CYPIA2 against the NCATS DSHEA and TCM libraries (AID 1919976). Also: potency is read from the fitted curve at half-maximal effect. Summed up:
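Human CYP1A2 with its pro-luciferin substrate in supplier buffer (typically 100 mM KPO4) was pre-incubated with compounds 15 min at RT. Reaction was started with 1x NADPH regeneration solution and run 30-45 min at RT in the dark, then luminescence was read after P450-Glo detection reagent (30 min RT).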

A short description of assay [6]: qHTS Counterscreen for compound interference against the NCATS DSHEA and TCM libraries (AID 1919978). Also: % of control where 0% means no effect. The following applies: firefly luciferase detection reagent interference, luminescence. Summed up:
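D-luciferin (1 uM final) or 100 mM potassium phosphate buffer alone was preincubated 15 min at RT with compounds (19.5 nM to 39.8 uM final). Luciferin detection reagent was then added and luminescence read after 30 min at RT.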

A short description of assay [7]: Dual reporter qHTS for agonist of Pregnane X Receptor (hPXR) against the NCATS DSHEA and TCM libraries: Fluorescence readout (AID 1920058). Also: 0% is about no effect. Summed up:
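hPXR-Luc HepG2 cells (2000/well) in phenol red-free medium with charcoal-stripped FBS attached for 5 h, then were exposed to compounds for about 24 h at 37 °C. Viability was read by CellTiter-Fluor fluorescence (Ex/Em 405/540 nm) after 1 h.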

The target of assay [8] is Nuclear receptor subfamily 1 group I member 2 (Homo sapiens) (UniProt O75469). Kind of assay: Dual reporter qHTS for agonist of Pregnane X Receptor (hPXR) against the NCATS DSHEA and TCM libraries: Luminescence readout (AID 1920059). Also: 0% is about no effect. Summed up: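 hPXR-LucHepG2 cells in phenol red-free DMEM with 5% charcoal-stripped FBS, 2000 cells/well, attached 5 h, then exposed 24 h at 37C to compounds; rifampicin as positive agonist control (2.8 nM–92 uM). Luciferase luminescence read.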
Sequence of Nuclear receptor subfamily 1 group I member 2 (Homo sapiens) (O75469 whole entry, looked up): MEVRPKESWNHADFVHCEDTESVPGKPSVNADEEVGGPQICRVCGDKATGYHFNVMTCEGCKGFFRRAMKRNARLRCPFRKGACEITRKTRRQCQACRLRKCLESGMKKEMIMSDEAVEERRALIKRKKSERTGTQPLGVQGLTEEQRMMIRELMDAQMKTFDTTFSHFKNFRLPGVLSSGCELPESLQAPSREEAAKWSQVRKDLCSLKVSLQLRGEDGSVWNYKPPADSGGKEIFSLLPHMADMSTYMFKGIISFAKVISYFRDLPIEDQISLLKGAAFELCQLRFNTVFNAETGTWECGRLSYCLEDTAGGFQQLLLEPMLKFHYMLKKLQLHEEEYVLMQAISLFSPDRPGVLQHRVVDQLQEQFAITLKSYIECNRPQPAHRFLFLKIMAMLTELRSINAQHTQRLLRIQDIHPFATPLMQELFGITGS

For assay [9] the target is unchanged. The assay is described as follows: Dual reporter qHTS for antagonist of Pregnane X Receptor (hPXR) against the NCATS DSHEA and TCM libraries: Luminescence Readout (AID 1920060). Also: 0% is about no effect. An outline of the steps:
(§2)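 Rifampicin-stimulated (2 uM final) hPXR-luciferase HepG2 cells were treated for 24 h with DSNP/TCM substances. Viability came from CellTiter-Fluor fluorescence, reporter activity from ONE-Glo luminescence.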

The nature of assay [10]: Dual reporter qHTS for antagonist of Pregnane X Receptor (hPXR) against the NCATS DSHEA and TCM libraries: Fluorescence Readout (AID 1920061). Also: 0% is about no effect. An outline of the steps: as §2

Sequence of Cytochrome P450 1A2 (Homo sapiens) (P05177 whole entry, looked up): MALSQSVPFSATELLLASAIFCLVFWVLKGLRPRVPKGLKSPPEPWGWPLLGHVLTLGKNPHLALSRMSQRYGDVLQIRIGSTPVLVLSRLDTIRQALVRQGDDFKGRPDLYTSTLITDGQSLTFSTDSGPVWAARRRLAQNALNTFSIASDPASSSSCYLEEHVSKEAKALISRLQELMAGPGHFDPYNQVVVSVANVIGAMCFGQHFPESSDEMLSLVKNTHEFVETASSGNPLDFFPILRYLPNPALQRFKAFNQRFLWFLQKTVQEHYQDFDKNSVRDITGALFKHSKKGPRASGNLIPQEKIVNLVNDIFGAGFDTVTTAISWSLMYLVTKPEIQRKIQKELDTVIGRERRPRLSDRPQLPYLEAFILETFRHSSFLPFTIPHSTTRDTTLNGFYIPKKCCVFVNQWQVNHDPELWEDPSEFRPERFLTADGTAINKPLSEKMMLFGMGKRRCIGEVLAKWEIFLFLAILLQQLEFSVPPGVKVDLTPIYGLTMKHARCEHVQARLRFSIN
Sequence of Cytochrome P450 2C19 (Homo sapiens) (P33261 whole entry, looked up): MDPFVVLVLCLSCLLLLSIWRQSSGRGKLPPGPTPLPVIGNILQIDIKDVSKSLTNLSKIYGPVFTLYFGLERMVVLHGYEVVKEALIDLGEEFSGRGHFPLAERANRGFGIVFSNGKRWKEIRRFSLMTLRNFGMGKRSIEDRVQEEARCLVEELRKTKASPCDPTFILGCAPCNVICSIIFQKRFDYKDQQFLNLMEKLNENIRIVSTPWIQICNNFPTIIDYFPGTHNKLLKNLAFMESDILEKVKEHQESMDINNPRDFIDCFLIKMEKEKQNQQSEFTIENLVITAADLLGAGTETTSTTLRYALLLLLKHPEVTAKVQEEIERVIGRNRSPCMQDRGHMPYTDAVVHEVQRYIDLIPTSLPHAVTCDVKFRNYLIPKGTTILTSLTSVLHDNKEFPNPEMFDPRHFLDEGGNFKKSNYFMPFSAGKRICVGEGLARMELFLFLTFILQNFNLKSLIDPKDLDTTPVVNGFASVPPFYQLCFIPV
Sequence of Cytochrome P450 2D6 (Homo sapiens) (P10635 whole entry, looked up): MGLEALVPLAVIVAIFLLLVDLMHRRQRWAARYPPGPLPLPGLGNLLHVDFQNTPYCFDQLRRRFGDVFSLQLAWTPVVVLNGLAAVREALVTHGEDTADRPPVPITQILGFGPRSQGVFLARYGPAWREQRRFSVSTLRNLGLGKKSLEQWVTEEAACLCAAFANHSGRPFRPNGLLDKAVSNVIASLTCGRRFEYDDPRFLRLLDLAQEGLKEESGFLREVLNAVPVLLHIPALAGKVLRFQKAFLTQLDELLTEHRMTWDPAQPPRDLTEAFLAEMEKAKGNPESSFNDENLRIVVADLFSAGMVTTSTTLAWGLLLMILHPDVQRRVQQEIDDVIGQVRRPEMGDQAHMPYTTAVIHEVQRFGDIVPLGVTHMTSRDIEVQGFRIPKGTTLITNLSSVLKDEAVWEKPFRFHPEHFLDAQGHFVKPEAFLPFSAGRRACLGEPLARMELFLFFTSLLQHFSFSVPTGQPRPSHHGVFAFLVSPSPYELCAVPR

For `OC[C@H]1O[C@@H](OC[C@H]2O[C@@H](OC/C=C/c3ccccc3)[C@H](O)[C@@H](O)[C@@H]2O)[C@@H](O)[C@@H]1O`, the compound was called inactive in assay [1], in [2], in assay [4], in assay [7], in [8] and in [9]. Besides, the call in assay [10] was inactive. The Potency entry in [3] and in assay [5] was “inactive” in each case. The max response in assay [6] is -0.863%.
As to `CC(C)=CCC[C@](C)(O)[C@H]1CC[C@]2(C)[C@@H]1[C@H](O)CC1[C@@]3(C)CC[C@H](O)C(C)(C)[C@@H]3[C@@H](O[C@@H]3O[C@H](CO)[C@@H](O)[C@H](O)[C@H]3O[C@@H]3O[C@H](CO)[C@@H](O)[C@H](O)[C@H]3O)C[C@]12C` (stereo partly specified), the compound was classed as inactive in assay [1], in assay [2], in assay [4], in [7], in assay [8] and in assay [9]. For the same compound, the compound was classed as inactive in assay [10]. Further, the Potency entry in assay [3] and in assay [5] was “inactive” throughout. For the same compound, in assay [6], the max response was -4.33%.
In the case of `CC(C)=CCC[C@](C)(O[C@@H]1O[C@H](CO[C@@H]2O[C@H](CO)[C@@H](O)[C@H](O)[C@H]2O)[C@@H](O)[C@H](O)[C@H]1O)C1CC[C@]2(C)[C@@H]1[C@H](O)CC1[C@@]3(C)CC[C@H](O[C@@H]4O[C@H](CO)[C@@H](O)[C@H](O)[C@H]4O[C@@H]4O[C@H](CO)[C@@H](O)[C@H](O)[C@H]4O)C(C)(C)[C@@H]3CC[C@]12C` (stereo partly specified), the outcome in assay [1], in [2], in assay [4], in assay [7], in assay [8] and in assay [9] was inactive. The outcome in assay [10] was inactive. In addition, in assay [3], the Potency was 1 µM (active). For the same compound, the max response in assay [6] is -2.77%.
Turning to `CC1CC[C@]2(C(=O)O)CC[C@]3(C(=O)O)C(=CCC4[C@@]5(C)CC[C@H](OC6OC(C)C(O)C(OC7OC(CO)C(O)C(O)C7O)C6O)C(C)(C)C5CC[C@]43C)C2C1C` (stereo partly specified), the compound was called inactive in assay [1], in assay [4], in assay [7], in [8], in [9] and in assay [10]. In addition, the Potency result in assay [3] and in assay [5] was “inactive” each time. Besides, in assay [6], the max response was -1.38%.
For the compound `C[C@@]12CC[C@@H]3[C@@](CC[C@H]4[C@@]3(C)CCC[C@@]4(C)C(=O)O)(CC1=O)C2`, the result in assay [1], in assay [4], in [7], in assay [8], in assay [9] and in [10] was inactive. In addition, the Potency in assay [3] is 14.1 µM (active). Also, in assay [5], the Potency entry is “inactive”. Moreover, the max response in assay [6] was 0.713%.
Consider `CC(C)=CCC(O)/C(C)=C/CO[C@@H]1O[C@H](CO)[C@@H](O)[C@H](O)[C@H]1O` (stereo partly specified), for which the compound was called inactive in assay [1], in assay [4], in [7], in assay [8], in [9] and in assay [10]. Further, the Potency in assay [3] is 2.51 µM (active); in assay [5] it was 3.55 µM (active). Moreover, in assay [6], the max response is -4.77%.
